Only some compounds are listed: those with a hit (about 1.6% of all), similar ones and a draw of the others.
KCNQ2 block = KCNQ2 (rat) channel inhibition; O88943; CHO-K1 KCNQ2, FluxOR thallium flux, 20 min; active compounds read low; B-score at 10 µM; hit rate 1.1% among 310,000;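 active = fluorescence ratio B-score at most minus 3 library SDs, with starting brightness B-score within 2 library SDs, cut at about -5.5 in these data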
KCNQ2 pot = enhances the rat KCNQ2 potassium channel. AID 2239. hit rate 0.54% among 310,000. O88943. B-score at 10 µM. CHO-K1 KCNQ2, FluxOR thallium flux fluorescence; active compounds read high;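 active = fluorescence ratio B-score at least 3 SD of library B-scores, with initial fluorescence B-score within 3 of them, cut at about 5.3 in these data; same plate scores as AID 2156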;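 note: B-score of peak minus minimum over baseline fluorescence ratio after K+ and Tl+ stimulus; positive B-score means potentiation of KCNQ2 with more thallium influx and brighter signal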
Kir21 confirm = confirmation of mouse Kir2.1 potassium channel inhibitors; shares compounds with KCNQ2 pot; Kir2.1-expressing cells, FluxOR thallium flux fluorescence; active compounds read low; Tl flux remaining, % of negative control (active compounds read low), % at 10 µM; hit rate 41% among 2,300;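 active = Primary-screen hit whose thallium flux fell at least 3 control SD below untreated wells in both duplicates, with normal baseline fluorescence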;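 note: 0% = blank wells without stimulus and 100% = stimulated no-compound controls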
HEK293 ctr = parental HEK293 activity in Kir2.1 inhibitor counter-screen | parental HEK293 cells, FluxOR thallium flux fluorescence; 0% = unstimulated blank wells | shares compounds with KCNQ2 pot | hit rate 19% among 2,300 | AID 2105 | FluxOR signal as % of negative control (100 = no effect), % at 10 µM;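 active = dye signal at least 3 control SD above or below untreated wells in both duplicates, raw fluorescence within 3, either direction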;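 note: percent is based on the flux ratio of peak minus minimum fluorescence over baseline F0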
CHO-K1 Tl ctr = counter-screen for KCNQ2 potentiators: effect in parental CHO-K1 cells. shares compounds with KCNQ2 pot. FluxOR thallium flux fluorescence; zero = vehicle mean+3SD, 100% = vehicle-minus-blank window. activity increase over 3SD of controls, % at 10 µM. hit rate 43% among 1,200;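 active = signal rise of at least 3 SD above the untreated control mean, in both duplicate wells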;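 note: counter screen of KCNQ2 potentiator hits so any rise reflects channel-independent effects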
KCNQ1 pot spec = human KCNQ1 counter-target activity of KCNQ2 potentiators; shares compounds with KCNQ2 pot; CHO KCNQ1 stable, FluxOR thallium flux fluorescence; beyond 3SD, as % of vehicle-control signal; activation over 3SD threshold, % at 10 µM; hit rate 28% among 1,200;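 active = fluorescence ratio rise of at least 3 SD of vehicle wells above their mean, in both replicate wells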;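 note: 0% = vehicle mean plus 3 SD and 100% = vehicle minus unstimulated blank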
KCNQ2 pot confirm = confirmation of rat KCNQ2 potassium channel potentiators; potentiation, less the hit threshold, % at 10 µM; shares compounds with KCNQ2 pot; CHO-KCNQ2 cells, FluxOR thallium flux fluorescence; hit rate 68% among 1,200; AID 2287;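 active = fluorescence ratio rising 3 SD or more over the vehicle control mean in both replicates, plus primary screen hit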;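 note: peak minus minimum thallium fluorescence divided by baseline after K/Tl stimulus; 0% = vehicle mean plus 3 SD and 100% = vehicle minus unstimulated blank difference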
Kir21 spec = selectivity of KCNQ2 potentiators: effect on mouse Kir2.1 | shares compounds with KCNQ2 pot | HEK293 Kir2.1, FluxOR thallium flux fluorescence | activity over 3SD threshold, % at 10 µM | hit rate 2% among 1,200 | AID 2345;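 active = fluorescence ratio rise of at least 3 SD above the vehicle-control mean, seen in both replicates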;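 note: 0% = vehicle mean plus 3 SD and 100% = vehicle minus no-stimulus blank window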
KCNQ2 W236L MoA = rat KCNQ2 W236L mutant potentiation by KCNQ2 potentiators; current increase over 3SD of negative controls (%), active compounds read high, % at 25 µM; AID 2558; shares compounds with KCNQ2 pot; hit rate 10% among 940; CHO KCNQ2-W236L, automated patch clamp current;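 active = current increase at least 3 SD of the untreated controls above them in both duplicate recordings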
* = called active by the depositor; i = inactive; / = no result shown.

SMILES	KCNQ2 block	KCNQ2 pot	Kir21 confirm	HEK293 ctr	CHO-K1 Tl ctr	KCNQ1 pot spec	KCNQ2 pot confirm	Kir21 spec	others
COc1ccc(Cl)c2sc(N(Cc3cccnc3)C(C)=O)nc12	i	0.6	/	/	/	/	/	/
S=c1[nH]c(-c2ccccc2)cs1	i	11*	i	147%*	9.5*	-15	66*	-39	KCNQ2 W236L MoA=i
O=C(CCc1nnc2ccc(N3CCC4(CC3)OCCO4)nn12)N1CCCCC1	i	2.1	/	/	/	/	/	/
CC1CCN(CC(=O)Nc2ccc(N3CCCCCC3)cc2)CC1	i	5.9*	/	/	7.2*	-15	-11	-62
O=C(Cc1ccc(Cl)c(Cl)c1)Nc1ccccc1N1CCCC1	i	7.2*	i	i	103*	-13	56*	-50	KCNQ2 W236L MoA=i
CC(C)(C)OC(=O)NCCc1nnc(SCc2ccccc2)o1	i	/	45%*	77%*	/	/	/	/
CCCCNC(=O)c1onc(CSc2cc(C)cc(C)c2)c1C(=O)O	i	1.9	/	/	/	/	/	/
COc1ccc(CCNC(=O)C2CC=CCC2C(=O)O)cc1 (stereo not given)	i	/	/	/	/	/	/	/
Cc1csc(NC(=O)c2cc3c(s2)CCCC3)n1	i	7.3*	i	i	96*	-18	-2	-29	KCNQ2 W236L MoA=i
O=C(COc1ccc2c(c1)OCO2)Nc1nccs1	i	0.57	/	/	/	/	/	/
Cc1cc(OCC(O)CNC(C)c2ccccc2)ccc1C(C)C (stereo not given)	i	3.9	i	i	/	/	/	/
CCC(O)(CC)C(=O)N(Nc1ccc(C)cc1)c1ccc(C)cc1	i	5.6*	i	i	-6	-4	-1	-42	KCNQ2 W236L MoA=37%*
O=C(OCc1cccc([N+](=O)[O-])c1)c1ccncc1	i	6.6*	i	142%*	-5	-19	1.0*	-33	KCNQ2 W236L MoA=i
COc1ccc(-c2csc(NC(=S)NC(=O)c3ccco3)n2)cc1Br	i	5.7*	i	i	30*	22*	-10	-31
Cc1ccc(CNC(=O)NC2CCCCC2)cc1	i	5.1	/	/	/	/	/	/
CCN1/C(=C\c2ccc3cc(C)ccc3[n+]2CC)Sc2cc(C)c(C)cc21	i	/	/	/	/	/	/	/
Cc1onc(-c2ccccc2)c1CNS(=O)(=O)c1cccc(Cl)c1	i	0.47	58%*	i	/	/	/	/
N#Cc1nc(Cc2cccc3ccccc23)oc1N1CCN(c2ccccc2)CC1	i	/	/	/	/	/	/	/
CCCCCCCCNc1nc(Cl)nc(NCc2ccco2)n1	i	0.34	/	/	/	/	/	/
COc1ccccc1C(=O)NNC(=O)c1ccc(Cl)cc1	i	0.04	/	/	/	/	/	/
CCCCOc1ccc(C2(C)NC(=O)N(C)C2=O)cc1 (stereo not given)	i	1.6	/	/	/	/	/	/
COc1cccc(CNc2ccc3[nH]c(=O)[nH]c3c2)c1OCc1ccccc1F	i	5.1	66%*	i	/	/	/	/
NC(=O)CSc1nnc(COc2cccc3ccccc23)o1	i	1.1	/	/	/	/	/	/
CNC(=S)NNC(=O)c1cccn(Cc2cccc(C(F)(F)F)c2)c1=O	i	/	/	/	/	/	/	/
O=C(O)c1ccc(CNCc2ccccc2F)cc1	i	0.58	/	/	/	/	/	/
SMILES	KCNQ2 block	KCNQ2 pot	Kir21 confirm	HEK293 ctr	CHO-K1 Tl ctr	KCNQ1 pot spec	KCNQ2 pot confirm	Kir21 spec	others
O=C(NCc1ccc2c(c1)OCO2)NC1CCCCC1	i	5.7*	i	i	38*	-10	-19	-23
CCOC(=O)C1=C(C)N=c2s/c(=C/c3cccc(OCC(=O)O)c3)c(=O)n2C1c1ccc(F)cc1 (stereo not given)	i	0.96	/	/	/	/	/	/
Cc1ccc(C(=O)N[C@@H](C)CN2C3=NC[C@H](C(C)C)N3C[C@H]2Cc2ccc(O)cc2)cc1Br	i	/	/	/	/	/	/	/
CN1CCc2c(sc(/N=C/c3cc(C(C)(C)C)ccc3O)c2C#N)C1	i	11*	i	i	-8	-17	-15	-34
CC(C)CN(C(=O)CN1C(=O)C2CCCCC2C1=O)c1c(N)n(Cc2ccccc2)c(=O)[nH]c1=O (stereo not given)	i	0.85	/	/	/	/	/	/
COc1ccc(-c2nnn(CC(=O)N(CCCO)C(C(=O)NC3CCCC3)c3ccc(F)cc3)n2)cc1 (stereo not given)	i	/	/	/	/	/	/	/
Cc1cc(C(=O)Nc2ccc3ccccc3c2)oc1C	i	/	/	/	/	/	/	/
Cc1cc(Br)ccc1OCC(=O)NNC(=O)C(=O)Nc1ccccc1	i	11*	i	228%*	70*	-7	36*	-21	KCNQ2 W236L MoA=i
COc1ccc(C2CC(=O)C(C3NCCc4ccccc43)=C(O)C2n2cncn2)cc1 (stereo not given)	i	/	/	/	/	/	/	/
COC(=O)CCC(=O)Nc1cccc2ccccc12	i	0.28	/	/	/	/	/	/
CCn1c(=O)c(C(=O)NCc2ccccn2)c(O)c2ccccc21	i	18*	i	i	-20	-24	35*	-53	KCNQ2 W236L MoA=i
Cc1ccc(N=Nc2ccc(O)c3ncccc23)cc1	i	8.3*	i	i	-12	27*	13*	-35	KCNQ2 W236L MoA=i
COc1ccccc1/C=C(/CC(=O)NCc1ccccc1)c1nc2ccccc2s1	i	/	/	/	/	/	/	/
O=C(COC(=O)c1ccccc1Br)Nc1ccccc1F	i	/	/	/	/	/	/	/
Cc1cccc(Nc2c3c(nc4ccccc24)CCC3)c1	i	/	31%*	i	/	/	/	/
COc1cccc(CNc2cc(CSc3ccc(Cl)cc3)nc(C)n2)c1	i	/	54%*	i	/	/	/	/
Cc1cccc(NC(=O)C23CCC(C)(C2Br)C3(C)C)c1 (stereo not given)	i	10*	i	i	-2	7.4*	-6	-47	KCNQ2 W236L MoA=i
COc1ccccc1CNCC(O)(c1ccc(Cl)cc1)c1ccc(Cl)cc1	i	/	/	/	/	/	/	/
COCCN(C(=O)COC(=O)c1nc(Cl)ccc1Cl)c1c(N)n(Cc2ccccc2)c(=O)[nH]c1=O	i	/	/	/	/	/	/	/
Cn1cnnc1Sc1ccc(C(=O)OCC(=O)NC2CC2)cc1[N+](=O)[O-]	i	1.2	/	/	/	/	/	/
CCc1cccc(NS(=O)(=O)c2ccc3c(c2)N(C)CCO3)c1	i	0.65	/	/	/	/	/	/
COc1cc(C2C3=C(CC(C)(C)CC3=O)N(C)C3=C2C(=O)CC(C)(C)C3)cc(Br)c1O	i	/	/	/	/	/	/	/
Cc1ccc(N2C(=O)CC(N3CCN(c4ccccn4)CC3)C2=O)cc1 (stereo not given)	i	/	/	/	/	/	/	/
